# Laboratory results from PMC4336329 (PLoS ONE, 2015).
# Among all 310,000 compounds or so, about 2,200 (0.71%) showed an effect of 50% or more. Effects have a minus sign here. Shown is part of a subset that was picked to be rich in strong results.
# Molecular target: human ether-à-go-go-related gene (hERG) potassium channel (human, UniProt Q12809)
# Test: primary screen, population patch clamp on CHO cells stably expressing hERG; higher = less effect of the substance
# Sequence of human ether-à-go-go-related gene (hERG) potassium channel (Q12809 whole entry, looked up): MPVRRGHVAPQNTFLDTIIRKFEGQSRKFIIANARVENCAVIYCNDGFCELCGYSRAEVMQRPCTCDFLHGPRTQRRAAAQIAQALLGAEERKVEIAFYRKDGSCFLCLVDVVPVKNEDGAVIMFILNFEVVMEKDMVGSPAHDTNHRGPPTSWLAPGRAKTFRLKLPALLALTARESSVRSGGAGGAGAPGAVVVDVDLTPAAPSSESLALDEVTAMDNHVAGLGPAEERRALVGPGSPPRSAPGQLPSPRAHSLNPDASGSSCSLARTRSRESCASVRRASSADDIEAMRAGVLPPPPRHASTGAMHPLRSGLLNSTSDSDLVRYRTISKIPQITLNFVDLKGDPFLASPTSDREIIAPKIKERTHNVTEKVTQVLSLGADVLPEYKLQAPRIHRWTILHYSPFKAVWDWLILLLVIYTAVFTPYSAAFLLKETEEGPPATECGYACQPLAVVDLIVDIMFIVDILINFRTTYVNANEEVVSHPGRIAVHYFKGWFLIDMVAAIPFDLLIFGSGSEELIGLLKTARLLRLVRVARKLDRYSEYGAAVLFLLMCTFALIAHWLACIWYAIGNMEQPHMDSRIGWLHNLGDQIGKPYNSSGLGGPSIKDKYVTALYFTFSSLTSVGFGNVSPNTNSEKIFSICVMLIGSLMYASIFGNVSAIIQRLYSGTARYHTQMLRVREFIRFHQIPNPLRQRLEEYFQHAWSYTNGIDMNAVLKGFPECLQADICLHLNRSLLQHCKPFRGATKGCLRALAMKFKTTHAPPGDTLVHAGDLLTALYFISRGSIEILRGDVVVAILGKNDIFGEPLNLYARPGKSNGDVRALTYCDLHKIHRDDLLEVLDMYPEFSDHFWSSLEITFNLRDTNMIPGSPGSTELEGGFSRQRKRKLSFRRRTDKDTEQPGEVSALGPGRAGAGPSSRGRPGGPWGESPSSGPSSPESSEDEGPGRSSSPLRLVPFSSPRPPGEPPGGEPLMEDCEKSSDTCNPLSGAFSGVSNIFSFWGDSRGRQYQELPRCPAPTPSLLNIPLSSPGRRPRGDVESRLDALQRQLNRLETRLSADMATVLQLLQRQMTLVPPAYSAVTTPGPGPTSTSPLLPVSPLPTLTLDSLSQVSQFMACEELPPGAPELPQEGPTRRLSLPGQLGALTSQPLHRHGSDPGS
row,Structure (SMILES),"hERG current change (%, negative = inhibition) at 1uM [%]"
1,COC(=O)C1=CNC=C(C(=O)OC)C1c1cccc(OC)c1,9.02
2,CCOCCCn1c(=NC(C)=O)c(C(=O)OCC)cc2c(=O)n3ccccc3nc21,-4.7
3,CS(=O)(=O)N1CCN(C2CCN(Cc3ccccc3)CC2)CC1,7.88
4,CC(OC(=O)C1CCCCC1)C(=O)Nc1ccc(S(N)(=O)=O)cc1 (centres unmarked),9.37
5,O=C(/C=C/c1ccc(F)cc1)N1CCCN(C(=O)/C=C/c2ccc(F)cc2)CC1,-84.7
6,O=C(NCCCCCCNC(=O)NCc1ccco1)NCc1ccco1,6.09
7,COc1ccc(N(C(=O)c2ccc(F)cc2)C2=CC3CCC(C2)N3C)cc1.Cl (centres unmarked),-50.3
8,COC(=O)c1[nH]c2ccc(C)cc2c1NC(=O)NC1CCCCC1,9.66
9,COc1ccc(Nc2nc(N)nc(CN3CCN(c4ccc(F)cc4)CC3)n2)cc1,-19.3
10,CC(C)Cc1ccc(CN2CCC(n3nccc3NC(=O)C3CCCC3)CC2)cc1,-16.9
11,Cc1ccccc1S(=O)Cc1ccc(C(=O)NCCN2CCOCC2)o1 (centres unmarked),25.5
12,Cc1ccc(C(=O)N/C(=C\c2cccs2)C(=O)N2CCN(C)CC2)cc1C,-77.2
13,CC1CCN(C(=O)COC(=O)c2cn(C)c3ccccc23)CC1,7.49
14,CC1(C(=O)O)COC(c2ccc([N+](=O)[O-])cc2)OC1 (centres unmarked),2.26
15,COc1ccc(C2c3ccc4ccccc4c3Oc3ncn(CCO)c(=N)c32)cc1 (centres unmarked),-61.7
16,Cc1ccccc1NC(=O)/C(=C\c1cccs1)NC(=O)c1ccco1,-3.3
17,O=C(NCCCn1ccnc1)/C(=C\c1ccc(Br)cc1)NC(=O)c1ccccc1,-82.1
18,O=C(Cn1c(=O)cnc2ccccc21)N1CCN(S(=O)(=O)c2ccccc2Br)CC1,36.9
19,CSc1ccc(CN(C)CC(=O)NCc2ccc(F)cc2)cc1,-19.3
20,CCOC(=O)c1c(NC(=O)c2ccc(N3C(=O)[C@@H]4[C@H](C3=O)[C@H]3C=C[C@@H]4C3)cc2)sc2c1CCCC2,4.8
21,Cc1cc(C)nc(/N=C(\N)Nc2ccc(C(C)C)cc2)n1,-3.29

row,Structure (SMILES),"hERG current change (%, negative = inhibition) at 1uM [%]"
1,CCOC(=O)C1CCN(C(=O)Cn2cc(C(=O)C3CC3)c3ccccc32)CC1,13.4
2,Cl.Fc1ccc(CN2C3=NCCCN3c3ccccc32)cc1,-32.8
3,Cc1cc(C)cc(C(=O)N(CCc2ccccc2)C2CC3CCC(C2)N3C)c1.Cl (centres unmarked),-18
4,CCOC(=O)N1CCN(Cc2cn[nH]c2-c2ccc(-c3ccccc3)cc2)CC1,7.03
5,CC(=O)c1nc2ccccc2n1Cc1ccccc1,9.31
6,CN(C)c1ccc(C2CC(=O)C=C(Nc3ccccc3N)C2)cc1 (centres unmarked),13.8
7,O=C(CN1CCN(Cc2ccc(Cl)cc2)C1=O)NCCCN1CCOCC1,4.56
8,OC(COc1ccc(F)cc1Cl)CN1CCC(Cc2ccccc2)CC1 (centres unmarked),-81.4
9,Cc1cccc(C)c1NC(=O)CCCSc1nnc(N)s1,8.09
10,Clc1ccc(CN2CCC(c3nc4ccc(Cl)cc4[nH]3)CC2)cc1,-78.7
11,COc1ccc(OC)c(S(=O)(=O)NCC(=O)NC2CCCCCC2)c1,16
12,c1ccc(CN2CCC(Nc3nc(-c4cccs4)nc4ccccc34)CC2)cc1,10.5
13,Clc1ccc(-c2nnc(NC3=NCCCCC3)o2)cc1,10
14,Cc1ccc(-n2ncc3c2CC(C)(C)CC3NC(=O)CCn2cncn2)cc1 (centres unmarked),-78.5
15,CC(=O)N1CCOc2ccc(S(=O)(=O)Nc3ccc(C)cn3)cc21,4.68
16,COCCN(C(=O)CSc1nc2ccccc2c(=O)n1CCOC)c1c(N)n(Cc2ccccc2)c(=O)[nH]c1=O,12.6
17,CCOC(=O)C1=C(C)OC(N)=C(C#N)C1c1ccc(C)o1 (centres unmarked),7.95
18,CCOc1ccccc1OCC(=O)Nc1ccc(S(=O)(=O)Nc2nc(C)cc(C)n2)cc1,0.94
19,O=C(Nc1cccc(C(F)(F)F)c1)c1csc(-c2ccncc2)n1,-82.4
20,CN(C)CCCN(C(=O)COc1ccc(Cl)cc1)c1nc2c(F)cccc2s1.Cl,-16.9
